A short description of test [1]: NCI Yeast Anticancer Drug Screen. Data for the rad50 strain (AID 155).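 Also: 0% = growth of vehicle-only cultures of the same strain.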 As to conditions: S. cerevisiae rad50 strain growth inhibition; at 50.0 µM; hits give high values. The procedure, abridged: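 Vehicle-treated cultures provide the reference for the growth inhibition reported for compound-exposed, repair-deficient yeast.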
Test [2] is described as follows: NCI Yeast Anticancer Drug Screen. Data for the mec2-1 strain (AID 157). As to conditions: S. cerevisiae mec2-1 strain, at 50.0 µM, hits give high values. The procedure, abridged: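 mec2-1 yeast strain, carrying an alteration in DNA damage repair or cell cycle control, was exposed to compounds; growth inhibition was measured relative to vehicle-treated controls.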

The nature of test [3]: NCI Yeast Anticancer Drug Screen. Data for the sgs1 mgt1 strain (AID 161).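 Also: 0% = growth of cultures given vehicle only.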 As to conditions: S. cerevisiae sgs1 mgt1 strain, at 50.0 µM, hits give high values. The procedure, abridged:
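Compounds are added to genetically altered yeast, and growth is compared with cultures given vehicle alone to give percent inhibition.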

The nature of test [4]: NCI Yeast Anticancer Drug Screen. Data for the cln2 rad14 strain (AID 165).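 Also: 0% = growth equal to vehicle treated cultures.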 Particulars: S. cerevisiae cln2 rad14 strain, at 50.0 µM, hits give high values. The procedure, abridged:
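Yeast carrying cln2 and rad14 alterations (cell cycle control and DNA damage repair) were exposed to compounds. Growth inhibition was measured against vehicle-treated controls.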

Test [5] in a line: NCI Yeast Anticancer Drug Screen. Data for the bub3 strain (AID 167). As to conditions: S. cerevisiae bub3 mutant strain, at 50.0 µM, hits give high values. The procedure, abridged:
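Mutant yeast screening strain plus compound; vehicle-treated cultures serve as the 0% inhibition reference.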

The nature of test [6]: NCI Yeast Anticancer Drug Screen. Data for the mlh1 rad18 strain (AID 175). Particulars: S. cerevisiae mlh1 rad18 strain growth inhibition; at 50.0 µM; hits give high values. The procedure, abridged:
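Growth inhibition of the yeast strain was measured after compound exposure and expressed relative to vehicle-treated controls. The strain carries defined defects in DNA damage repair.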

Each structure is given as a SMILES string. The panel holds about 79,000 compounds, 15% with a hit somewhere; the sample as a whole holds those more often. Unmarked numbers belong to inactive results. The source made the active and inactive calls. Rule as the data show it: active = growth inhibition above about 70%; inactive = the rest.

Consider `O=C(Nc1cc(C(F)(F)F)ccc1Cl)N(Cc1ccccc1)c1ccccc1`, for which the growth inhibition in test [1] was -10.3%; in test [2] it was -15.9%; in test [3], -1.35%; in test [4] it was -74.2%; in test [5], -8.2%; in test [6], -8.7%.

`COC(=O)Oc1ccc(Cl)cc1Cl`: the growth inhibition was -18.1% in test [1]; -6.05% in test [2]; 15.9% in test [3]; -77.4% in test [4]; -8.25% in test [5]; 5.7% in test [6].

Turning to `CC(=O)N1c2ccccc2C2=NN(C)C(=N)SC21` (stereo not given), the growth inhibition in test [1] is -27.6%; in test [2] it was -5.7%; in test [3], -27.3%; in test [4] it was -7.65%; in test [5], -5.2%; in test [6], 1.65%.

As to `COc1ccc(C(O)/C(=C/n2ccnc2)c2ccccc2)cc1OC` (stereo not given), the growth inhibition was -23.8% in test [1]; -17.8% in test [2]; -15.6% in test [3]; -5.85% in test [4]; -7.65% in test [5]; -25.2% in test [6].

On to `CCOc1c(N=Nc2ccc(Cl)cc2)c(C)nn1C(N)=S`, for which the growth inhibition in test [1] is -19.2%; in test [2], 16.2%; in test [3], 12.2%; in test [4], -12.6%; in test [5] it was 36.4%; in test [6], 44.5%.

For the compound `COc1c(O)c(/C=C/C(=O)NN)cc2ccoc12`, the growth inhibition in test [1] is -4.75%; in test [2] it was -10.3%; in test [3] it was -25.1%; in test [4] it was -16.5%; in test [5], 15.8%; in test [6], -23.9%.

As for `CC(NC(=O)C(N)CCC(=O)O)C(=O)NCP(=O)(O)O` (stereo not given), the growth inhibition is -13.1% in test [1]; -49% in test [2]; 0.35% in test [3]; 26.4% in test [4]; 4.25% in test [5]; 8% in test [6].

Regarding `O=C1Nc2ccccc2Nc2nc3cccccc-3c21`, the growth inhibition in test [1] is 9.85%; in test [2], -15.2%; in test [3], -2.4%; in test [4] it was 16.8%; in test [5], -6.6%; in test [6], -13.8%.

As to `O/C=C(\Cl)CCl`, the growth inhibition is 17.2% in test [1]; -7.15% in test [2]; 12.4% in test [3]; 11.9% in test [4]; 5.1% in test [5]; 16.2% in test [6].

`O=C(NC(=O)c1c(F)cccc1F)Nc1nc2c(Cl)cccc2s1`: the growth inhibition in test [1] was 21.4%; in test [2] it was 14.7%; in test [3] it was 10.1%; in test [4], -4.9%; in test [5], -6.55%; in test [6], 17.6%.

As for `O=C1C2C3CCC(C3)C2C(=O)N1CCO` (stereo not given), the growth inhibition was 3.35% in test [1]; 6% in test [2]; 7.15% in test [3]; 4.85% in test [4]; 17.9% in test [5]; -2.45% in test [6].

With `COc1cc2c(c(OC)c1OC)-c1ccc(SCC3CCC4CC3C4(C)C)c(=O)cc1C(NC(C)=O)CC2` (stereo not given), the growth inhibition was 97.5% (active) in test [1]; 97.3% (active) in test [2]; 98% (active) in test [3]; 96.2% (active) in test [4]; 95.9% (active) in test [5]; 96.9% (active) in test [6].

`COc1ccc(/C(C)=N/N=C(\C)c2ccc(OC)cc2)cc1`: the growth inhibition in test [1] was 7.45%; in test [2] it was -28.1%; in test [3] it was 32.3%; in test [4], 12.3%; in test [5], 17.1%; in test [6], 13.6%.

Consider `O=C(N/C(=C\c1ccccc1)C1Nc2ccccc2C(=O)O1)c1ccccc1` (stereo not given), for which the growth inhibition in test [1] is -6.8%; in test [2] it was 2.95%; in test [3] it was -19.6%; in test [4] it was -17.2%; in test [5], -8.95%; in test [6] it was -24.7%.

For the compound `CCc1nnc(N)o1`, the growth inhibition was -14.8% in test [1]; 1.9% in test [2]; 0.95% in test [3]; -2.5% in test [4]; -13.7% in test [5]; -14.2% in test [6].

On to `COc1ccc2ccccc2c1C=O`, for which the growth inhibition was 33.5% in test [1]; 23% in test [2]; 40.1% in test [3]; -16.2% in test [4]; 5.45% in test [5]; 47.8% in test [6].

With `COc1c2occc2c(S(=O)(=O)O)c2ccc(=O)oc12`, the growth inhibition in test [1] is -12.5%; in test [2], 4.05%; in test [3], 6.45%; in test [4] it was 3.75%; in test [5], -40.6%; in test [6] it was 2.7%.

`O=[N+]([O-])C(/C=N/Nc1ccccc1)/C=N/Nc1ccccc1`: the growth inhibition in test [1] was -5.95%; in test [2], -8.3%; in test [3] it was -20.8%; in test [4], -6.55%; in test [5], -24.6%; in test [6], -10.9%.

With `CC(C(O)C(F)(F)F)[N+](C)(C)C` (stereo not given), the growth inhibition was 34.8% in test [1]; 5.85% in test [2]; 1.8% in test [3]; -13.8% in test [4]; 10.1% in test [5]; 28% in test [6].

As for `CC(=O)CC(=O)CCCCCCCCCCCC(=O)CC(C)=O`, the growth inhibition in test [1] was -5.15%; in test [2], -15.4%; in test [3], -5.45%; in test [4] it was -0.1%; in test [5], 13.5%; in test [6], 10.4%.

(Values after PubChem BioAssay (NCI).)
